In all, about 5,500 compounds went through this assay and about 2,000 (36%) were called active. Roughly 18% stayed inconclusive and do not appear here. No stated cut-off is given here; in the data, active means normalized growth mostly below about 0.91 (no sharp cut-off); inconclusive means no clear call, values can overlap the other calls; inactive means mostly above about 0.92. This is one part of the list.
Experiment: chemical genetic growth profiling, strain panel (AID 1159580);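 further: tested at 20 µM; growth read once vehicle control cultures reached saturation at 30 °C; 1 = growth at the plate median or of vehicle wells; lower values mean less growth of the strain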
Conditions: growth OD

Measured: normalized growth

COC(=O)C[C@H]1C(C)(C)C2(O)OC34CC2C(=O)[C@]1(C)C3CC[C@]1(C)C4=CC(=O)O[C@H]1c1ccoc1 (some centres not stated)
inactive: S. cerevisiae deletion strains, locus YJR043C, strain POL32, hits give low values 0.992 | S. cerevisiae deletion strains, locus YJR066W, strain TOR1, hits give low values 0.92 | S. cerevisiae deletion strains, locus YKL009W, strain mrt4, hits give low values 1.03 | S. cerevisiae deletion strains, locus YKL068W, hits give low values 1.01 | S. cerevisiae deletion strains, locus YKL085W, strain MDH1 (second series), hits give low values 1.02 | S. cerevisiae deletion strains, locus YKL085W, strain MDH1, hits give low values 1.02 | S. cerevisiae deletion strains, locus YKL160W, strain elf1, hits give low values 1.01 | S. cerevisiae deletion strains, locus YKL190W, strain CNB1, hits give low values 0.994 | S. cerevisiae deletion strains, locus YKR001C, strain vps1, hits give low values 1.01 | S. cerevisiae deletion strains, locus YKR026C, strain gcn3, hits give low values 0.991 | S. cerevisiae deletion strains, locus YKR091W, strain srl3, hits give low values 0.985 | S. cerevisiae deletion strains, locus YLL001W, strain dnm1, hits give low values 1.02 | S. cerevisiae deletion strains, locus YLL026W, hits give low values 0.998 | S. cerevisiae deletion strains, locus YLL041C, strain sdh2, hits give low values 0.979 | S. cerevisiae deletion strains, locus YLR027C, strain aat2, hits give low values 1 | S. cerevisiae deletion strains, locus YLR039C, strain RIC1, hits give low values 1.05 | S. cerevisiae deletion strains, locus YLR058C, strain SHM2, hits give low values 1 | S. cerevisiae deletion strains, locus YLR102C, strain apc9, hits give low values 1.01 | S. cerevisiae deletion strains, locus YLR113W, strain HOG1, hits give low values 1.01 | S. cerevisiae deletion strains, locus YLR221C, strain rsa3, hits give low values 0.991 | S. cerevisiae deletion strains, locus YLR258W, strain gsy2, hits give low values 0.989 | S. cerevisiae deletion strains, locus YLR262C, strain YPT6 (second series), hits give low values 1 | S. cerevisiae deletion strains, locus YLR262C, strain YPT6, hits give low values 1.08 | S. cerevisiae deletion strains, locus YLR268W, strain sec22, hits give low values 0.998 | S. cerevisiae deletion strains, locus YLR320W, strain mms22, hits give low values 0.989 | S. cerevisiae deletion strains, locus YLR342W, strain FKS1, hits give low values 0.977 | S. cerevisiae deletion strains, locus YLR357W, strain rsc2, hits give low values 0.999 | S. cerevisiae deletion strains, locus YLR370C, strain arc18, hits give low values 0.967 | S. cerevisiae deletion strains, locus YLR371W, strain rom2, hits give low values 0.998 | S. cerevisiae deletion strains, locus YLR384C, strain iki3, hits give low values 0.975 | S. cerevisiae deletion strains, locus YLR418C, strain cdc73, hits give low values 1.03 | S. cerevisiae deletion strains, locus YML016C, strain PPZ1, hits give low values 1 | S. cerevisiae deletion strains, locus YML032C, strain rad52, hits give low values 1.01 | S. cerevisiae deletion strains, locus YML120C, strain ndi1, hits give low values 0.981 | S. cerevisiae deletion strains, locus YML124C, strain tub3, hits give low values 1.01 | S. cerevisiae deletion strains, locus YMR058W, strain fet3, hits give low values 0.999 | S. cerevisiae deletion strains, locus YMR078C, strain ctf18, hits give low values 1.01 | S. cerevisiae deletion strains, locus YMR125W, strain sto1, hits give low values 0.982 | S. cerevisiae deletion strains, locus YMR129W, hits give low values 0.994 | S. cerevisiae deletion strains, locus YMR205C, strain PFK2, hits give low values 1.01 | S. cerevisiae deletion strains, locus YMR223W, strain ubp8, hits give low values 1.01 | S. cerevisiae deletion strains, locus YMR231W, strain pep5, hits give low values 0.957 | S. cerevisiae deletion strains, locus YMR307W, strain GAS1, hits give low values 0.93 | S. cerevisiae deletion strains, locus YNL067W, strain RPL9B, hits give low values 1 | S. cerevisiae deletion strains, locus YNL071W, strain lat1, hits give low values 0.989 | S. cerevisiae deletion strains, locus YNL153C, strain GIM3, hits give low values 1.01 | S. cerevisiae deletion strains, locus YNL183C, strain NPR1, hits give low values 0.931 | S. cerevisiae deletion strains, locus YNL209W, strain ssb2, hits give low values 0.984 | S. cerevisiae deletion strains, locus YNL233W, strain BNI4, hits give low values 0.985 | S. cerevisiae deletion strains, locus YNL248C, strain rpa49, hits give low values 1 | S. cerevisiae deletion strains, locus YNL250W, strain rad50, hits give low values 1.01 | S. cerevisiae deletion strains, locus YNL271C, strain bni1, hits give low values 1.01 | S. cerevisiae deletion strains, locus YNL298W, strain CLA4, hits give low values 1 | S. cerevisiae deletion strains, locus YNL307C, strain MCK1, hits give low values 1 | S. cerevisiae deletion strains, locus YNL322C, strain KRE1 (second series), hits give low values 0.981 | S. cerevisiae deletion strains, locus YNR049C, strain mso1, hits give low values 0.988 | S. cerevisiae deletion strains, locus YNR052C, strain pop2, hits give low values 1.01 | S. cerevisiae deletion strains, locus YOL006C, strain TOP1, hits give low values 1.01 | S. cerevisiae deletion strains, locus YOL012C, strain htz1 0.65 | S. cerevisiae deletion strains, locus YOL147C, strain pex11, hits give low values 1.01 | S. cerevisiae deletion strains, locus YOR001W, strain rrp6, hits give low values 0.953 | S. cerevisiae deletion strains, locus YOR061W, strain CKA2, hits give low values 1.01 | S. cerevisiae deletion strains, locus YOR069W, strain VPS5, hits give low values 0.997 | S. cerevisiae deletion strains, locus YOR070C, strain gyp1, hits give low values 0.992 | S. cerevisiae deletion strains, locus YOR080W, strain dia2, hits give low values 0.988 | S. cerevisiae deletion strains, locus YOR083W, strain WHI5, hits give low values 1.02 | S. cerevisiae deletion strains, locus YOR106W, strain vam3, hits give low values 1.03 | S. cerevisiae deletion strains, locus YOR136W, strain idh2, hits give low values 1.01 | S. cerevisiae deletion strains, locus YOR144C, strain elg1, hits give low values 1.02 | S. cerevisiae deletion strains, locus YOR184W, strain ser1, hits give low values 0.996 | S. cerevisiae deletion strains, locus YOR231W, strain MKK1, hits give low values 1.01 | S. cerevisiae deletion strains, locus YOR265W, strain rbl2, hits give low values 0.984 | S. cerevisiae deletion strains, locus YOR270C, strain vph1, hits give low values 0.98 | S. cerevisiae deletion strains, locus YOR290C, strain snf2, hits give low values 0.97 | S. cerevisiae deletion strains, locus YOR316C, strain cot1, hits give low values 1.02 | S. cerevisiae deletion strains, locus YPL051W, strain arl3, hits give low values 1.01 | S. cerevisiae deletion strains, locus YPL078C, strain atp4, hits give low values 1.01 | S. cerevisiae deletion strains, locus YPL106C, strain sse1, hits give low values 0.969 | S. cerevisiae deletion strains, locus YPL240C, strain hsp82, hits give low values 0.988 | S. cerevisiae deletion strains, locus YPL241C, strain CIN2, hits give low values 1 | S. cerevisiae deletion strains, locus YPL256C, strain CLN2, hits give low values 0.942 | S. cerevisiae deletion strains, locus YPR119W, strain clb2, hits give low values 1.01 | S. cerevisiae deletion strains, locus YPR141C, strain kar3, hits give low values 1.01 | S. cerevisiae deletion strains, locus YPR163C, strain tif3, hits give low values 1.01 | S. cerevisiae deletion strains, locus YPR167C, strain met16, hits give low values 1.01 | S. cerevisiae deletion strains, strain wtn01, hits give low values 1 | S. cerevisiae strains, strain wild type, hits give low values 0.996

— PubChem BioAssay AID1159580 (chemical genetic matrix, 2015)
